Assay results: PubChem BioAssay (NCATS)

Assay: qHTS profiling of the MIPE4 collection as inhibitors of Plasmodium falciparum (HB3) proliferation (AID 743347);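 also: plate controls were DMSO vehicle wells for no effect and artemisinin wells for full effect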
Details: P. falciparum HB3 in erythrocytes, SYBR Green DNA, 72 h; at 9.64 µM (top of the series)
From the text: Plasmodium falciparum is a virulent malarial parasite that kills 1-2 million people worldwide each year. Transmitted by mosquitoes, the sporozoite form of the parasite enters the blood stream to infect hepatocytes, where they become merozoites that infect red blood cells (erythrocytes). Within erythrocytes, merozoites begin a […] cycle of growth and division, after which the parasite is released to infect new red blood cells. Gametocytes, which form within erythrocytes as well, circulate in the bloodstream and are ingested by the mosquito, thereby completing the life cycle. To profile malarial isolates for differential chemical responses and to identify inhibitors of malarial growth, an assay that measures P. falciparum growth and replication within erythrocytes was employed. This assay uses a DNA binding fluorescent dye (SYBR Green) to detect parasite DNA following cell lysis. Because mature erythrocytes lack DNA, only Plasmodium-derived DNA is detected.
The SYBR Green viability assay was adapted from a method described previously (Plouffe et al., 2008). For screening 3 ul culture medium was dispensed into 1536 well black clear bottom plates (Aurora Biotechnologies) using a Multidrop Combi (Thermo Fisher Scientific Inc.), 23 nL compounds in DMSO were added by a pin tool (Kalypsys), and 5 ul of erythrocytes infected with P. falciparum (0.3% parasitemia, 2.5% hematocrit final concentration) were added. The plates were incubated at 37 C in a humidified incubator in 5% CO2 for 72 h, and 2 ul lysis buffer (20 mM Tris HCl, 10 mM EDTA, 0.16% saponin, 1.6% triton X, 10X SYBR Green I supplied as 10,000X […] by Invitrogen) was added to each well. The plates were mixed for 25 sec with gentle shaking and incubated overnight at room temperature in the dark. The following morning, fluorescence intensity at 485(14) nm excitation and 535(25) nm emission wavelengths was measured on an EnVision (Perkin Elmer) plate reader. Plate reads were normalized relative to the control inhibitor (0.29 uM artemisinin) and vehicle (DMSO) wells present on each plate and then corrected by an algorithm using vehicle-only control plates at the beginning and end of the compound plate stack.

SMILES	growth, % of control [%]
Clc1ccc(COC(Cn2ccnc2)c2ccc(Cl)cc2Cl)c(Cl)c1 (stereo not given)	8.03

Same assay, conditions: P. falciparum HB3 in erythrocytes, SYBR Green DNA, 72 h; at 28.5 µM (top of the series)

SMILES	growth, % of control [%]
Clc1ccc(COC(Cn2ccnc2)c2ccc(Cl)cc2Cl)c(Cl)c1 (stereo not given)	5.5

Same assay, conditions: P. falciparum HB3 in erythrocytes, SYBR Green DNA, 72 h; at 28.5 µM (top of the series) unless noted

SMILES	growth, % of control
OC1CCC(Nc2ncc3nc(Nc4c(F)cc(F)cc4F)n([C@@H]4CCOC4)c3n2)CC1 (stereo not given in full)	43.4%
Cc1ccc2c(c1)c1c(n2CCc2ccc(C)nc2)CCN(C)C1	135%
O=[N+]([O-])c1ccc(Nc2ccccc2-c2ccccc2)c2nonc12	75.1%
O=S(=O)(O)c1ccc2cc(N=Nc3cc(S(=O)(=O)O)c4cccnc4c3O)ccc2c1	47.7%
CCCCC(C=O)NC(=O)C(CC(C)C)NC(=O)OCc1ccccc1 (stereo not given)	4.08%
CN[C@@H](C)[C@H]1[C@H](O)C[C@@]2(C)[C@@H]3CC[C@H]4C(C)(C)[C@@H](NC)CC[C@@]45C[C@@]35CC[C@]12C	13.3%
CN[C@@H]1CN(c2ccc3c(=O)c(C(=O)O)cn(-c4nccs4)c3n2)C[C@@H]1OC	8.57% [at 9.64 µM]
CCOC(=O)c1c(CSc2ccccc2)n(C)c2cc(Br)c(O)c(CN(C)C)c12	2.97%
CN[C@H]1[C@@H](O[C@@H]2[C@H](O[C@@H]3[C@@H](O)[C@@H](O)[C@@H](N=C(N)N)[C@@H](O)[C@@H]3N=C(N)N)O[C@H](C)[C@@]2(O)C=O)O[C@@H](CO)[C@@H](O)[C@H]1O	89.1% [at 9.64 µM]
O=C(Nc1cccc(Cl)c1)Nc1ncc(CCNc2ncnc3ccsc23)s1	5.75%
O=c1[nH]c(=O)n([C@H]2C[C@@H](O)[C@@H](CO)O2)cc1I	62.7%
CC(C)(C)c1nc(-c2cccc(NS(=O)(=O)c3c(F)cccc3F)c2F)c(-c2ccnc(N)n2)s1	10.3%
N#CC(=C1Nc2ccccc2S1)c1ccnc(OCc2ccc(CN3CCOCC3)cc2)n1	10.8%
C#C[C@]1(O)CC[C@H]2[C@H]3CCc4cc(OC)ccc4[C@H]3CC[C@@]21C	87.7%
O=C(NC[C@H](O)CO)c1ccncc1Nc1ccc(I)cc1F	54.8%
CCNC(=O)[C@H]1O[C@@H](n2cnc3c(N)nc(NCCc4ccc(CCC(=O)O)cc4)nc32)[C@H](O)[C@H]1O	99.8%
Cn1c(=O)c(-c2c(Cl)cccc2Cl)cc2cnc(Nc3cccc(C(=O)O)c3)nc21	15.5%
CCCCC[C@H](O)C=C[C@H]1[C@H](O)CC(=O)[C@H]1CC=CCCCC(=O)O	103%
O=C1NC(=O)C(c2cnc3ccccn23)=C1c1cn2c3c(cccc13)CN(C(=O)N1CCOCC1)CC2	54.5%

SMILES	growth, % of control
CCC[C@H](Nc1nc(-c2ccc(NC(=O)NCC)c(OC)c2)ncc1C)c1cccnc1	4.28%
COC(=O)N1CCN(Cc2cccc(NC(=O)Nc3ccc(C)nc3)c2F)CC1	29.8%
COc1ccc(CCC(=O)Nc2nc3ccc(Cl)cc3s2)cc1OC	28.3%
C[C@@H](N)c1ccc(C(=O)Nc2ccnc3[nH]ccc23)cc1	67.7%
CCOC(=O)[C@H]1O[C@H]1C(=O)N[C@@H](CC(C)C)C(=O)NCCC(C)C	4.47%
CC(C)c1c(C(=O)Nc2ccccc2)c(-c2ccccc2)c(-c2ccc(F)cc2)n1CC[C@H](O)C[C@@H](O)CC(=O)O	4.89%
Nc1ccc(-c2ccc3ncc4ccc(=O)n(-c5cccc(C(F)(F)F)c5)c4c3c2)cn1	2.97%
COc1c(C)cnc(Cn2cnc3c(Cl)nc(N)nc32)c1C	21.1%
Cc1cc2c(cc1C1(c3ccc(C(=O)O)cn3)CC1)C(C)(C)CCC2(C)C	78.5%
CCCCn1c(=O)n(Cc2ccccc2F)c(=O)c2[nH]c(Cc3ccc(NC(C)=O)cc3)nc21	314%
CC(=O)Nc1cccc(-n2c(=O)n(C3CC3)c(=O)c3c(Nc4ccc(I)cc4F)n(C)c(=O)c(C)c32)c1	2.56%
Cc1c(-c2cccc3c(CCCOc4cccc5ccccc45)c(C(=O)O)n(Cc4cccnc4)c23)c(COc2ccc(N3CCN([S+](=O)([O-])N(C)C)CC3)cc2)nn1C	4.06%
C[C@H](c1ccc(F)cc1CCCC(=O)O)N(c1cc(F)ccc1F)S(=O)(=O)c1ccc(Cl)cc1	47.7%
OC[C@H]1O[C@@H](O[C@H]2[C@@H](O)[C@@](O)(CO)O[C@@H]2CO)[C@H](O)[C@@H](O)[C@@H]1O	88%
C[C@@H]1O[C@@H](O[C@H]2CC[C@@]3(C)[C@H](CC[C@@H]4[C@H]3C[C@@H](O)[C@]3(C)[C@@H](C5=CC(=O)OC5)CC[C@]43O)C2)C[C@H](O)[C@@H]1O[C@H]1C[C@H](O)[C@H](O[C@H]2C[C@H](O)[C@@H](O)[C@@H](C)O2)[C@H](C)O1 (stereo in doubt)	57% [at 57.5 µM]
C=C1c2cccc(O)c2C(O)=C2C(=O)[C@@]3(O)C(O)=C(C(N)=O)C(=O)[C@@H](N(C)C)[C@@H]3[C@@H](O)[C@H]12	15.6%
c1ccc(-c2oc3ncnc(NC[C@@H]4CCCO4)c3c2-c2ccccc2)cc1	19.8%
N[C@@H](CC(=O)N1CCn2c(nnc2C(F)(F)F)C1)Cc1cc(F)c(F)cc1F	104%
CN1CCC[C@H]1CCO[C@](C)(c1ccccc1)c1ccc(Cl)cc1	10.3%
